High-throughput results (PubChem BioAssay)
MARV entry inh – qHTS for inhibitors of binding or entry into cells for Marburg Virus; 1.8% of 300,000 active; Potency, µM (doses to about 37.8 µM), for the others: at the top dose activity change, negative = inhibition, most hits filed as inhibitors; Marburg virus pseudotyped entry inhibition, cell reporter; calls by dose curve; tested in HEK293 cells; also: potency is read from the fitted curve at half-maximal effect; % is scaled to controls: 0 for no effect and ±100 for the full control effect
CHX counter-1 – Cycloheximide Counterscreen for Small Molecule Inhibitors of Shiga Toxin | cell reporter, cycloheximide protein synthesis inhibition counterscreen | max response, % | 12% of 300,000 active; in the data active = max response mostly above about 13%, no sharp cut-off; inactive = mostly below about 14%; also: read at 38.3 µM for the half of the compounds with a filed dose; 0% is about no effect
Shiga toxin inh – A qHTS for Small Molecule Inhibitors of Shiga Toxin; Vero cells, Shiga toxin protein synthesis inhibition reporter; inhibition, % at 38.7 µM; 9.2% of 290,000 active; in the data active = inhibition mostly above about 28%, no sharp cut-off; inactive = mostly below about 43%; also: 0% is about no effect
LASV entry inh – qHTS for Inhibitors of binding or entry into cells for Lassa Virus; Lassa virus pseudotype entry inhibition, cell reporter; Potency, µM (doses to about 37.9 µM), inactives show at the top dose activity change, negative = inhibition, actives largely listed as inhibitors; 1.2% of 300,000 active; calls by dose curve; tested in HEK293 cells; also: potency is read from the fitted curve at half-maximal effect; % is scaled to controls: 0 for no effect and ±100 for the full control effect; nearly all actives have a fitted effect of over 50% in size
CHX counter-2 – Cycloheximide Counterscreen for Small Molecule Inhibitors of Shiga Toxin (Confirmatory); shares compounds with Shiga toxin inh; Cycloheximide counterscreen, protein synthesis reporter, Shiga toxin assay; Potency, µM (series often up to 38.3 µM), for the others: at the top dose activity (activation), actives largely listed as activators; 3% of 510 active; AID 2318, 2010; calls by dose curve; also: potency is read from the fitted curve at half-maximal effect; 0% is about no effect
* = called active by the depositor; ? = inconclusive; / = no result shown; ! = not confirmed by another sample; [ ] = remark or other dose. Only some compounds are listed: those with a hit (about 12% of all), similar ones and a draw of the others.

SMILES	MARV entry inh	CHX counter-1	Shiga toxin inh	LASV entry inh	CHX counter-2
COc1ccccc1/C=C/C(=O)OCc1nc2ccccc2c(=O)[nH]1	16.2%[46.1 µM]	2.1	45.4*	-1.1%	1.0%
CN(C)C(=O)[C@H]1C[C@H]1[C@@H](O)[C@H](CO)NC(=O)[C@H](Cc1ccccc1)NC(=O)OC(C)(C)C	/	-2.2	-8.2	/	/
O=C(CSCc1ccco1)NC1CCCC1	-2.6%	2.5	29.4*	17.1%	2.2%
O=C(CNC(=O)c1ccc2c(c1)OCCO2)N/N=C/c1ccc(Cl)cc1	-4.6%	11.0	2.4	14.6%	/
COC(=O)c1ccc(C)c(NC(=O)CCSc2ccc(Cl)cc2)c1	?	9.9	100.5*	-3.8%	-2.9%
O=C1NC(=O)c2c1c(-c1ccccc1)cc1[nH]c3ccc(O)cc3c21	/	16.3	4.6	/	/
CCN(CC)S(=O)(=O)c1ccc(OC)c(NC(=O)c2cc(=O)[nH]c3ccccc23)c1	-0.6%[14.2 µM]	1.5	-6.3	?	/
Cc1cccc(-n2c(/C=C/c3c(C)[nH]c4ccccc34)nc3ccccc3c2=O)c1	/	/	/	3.0%[46.1 µM]	/
CN(C)C(CNC(=O)CCC(=O)c1ccc(Br)cc1)c1ccccc1 (stereo not drawn)	-28.6%[46.1 µM]	11.2	38.3*	5.7%[46.1 µM]	-1.3%
CCCn1ccc2c(OCC(=O)Nc3ccc(C(F)(F)F)cc3)cccc2c1=O	/	/	/	5.5%[46.1 µM]	/
O=c1[nH]nc(CNc2ccc(C(F)(F)F)cc2)c2ccccc12	/	15.3	29.4*	/	?
O=C(NCc1cccc(Cl)c1)c1ccc2nc(N3CCOCC3)sc2c1	/	13.5	9.9	/	/
Cc1ccc(S(=O)(=O)n2nccc2-c2c(-c3ccccc3)noc2C)cc1	?	1.0	-5.2	?	/
Oc1[nH]c2ccccc2c1N=NC(=S)NCCc1ccccc1	?	12.3	1.8	?	/
Cc1nnc(NC(=O)CSc2ccc(-c3ccc(Cl)cc3)nn2)s1	-0.1%	11.8	29.9*	23.1%	0.2%
Cc1cnc(NC(=O)c2c(Cl)cnn2C)s1	/	6.3	39.7*	/	0.9%
O=C(O)c1cc(=O)c2cc(Cl)ccc2[nH]1	/	9.1	-6.3	/	/
O=C(COc1ccc2ccccc2c1)NCC1CCCO1 (stereo not drawn)	23.0%[46.1 µM]	-1.9	39.5*	6.5%[46.1 µM]	3.2%
O=C(CSc1ncccn1)NCc1ccc(F)cc1	?	19.3	40.6	13.6%	/
Clc1cccc(N2CCN(c3nc4ccccc4c4nc(-c5ccccc5)nn34)CC2)c1	-2.0%[46.1 µM]	/	/	/	/
CCN(C1CCCCC1)S(=O)(=O)c1ccc(S(=O)(=O)NCc2ccncc2)cc1	?	0.8	38.8*	-30.6%[14.3 µM]	-4.3%
C/C1=C\[C@@H](O)C(C(C)C)C(OC(=O)c2ccc(O)cc2)C/C(C)=C/CC1 (stereo partly drawn)	/	4.2	24.5*	/	?
CC1CCCN(CCSc2ccc(Cl)cc2)C1 (stereo not drawn)	-29.2%	-1.3	30.3*	?	0.1%
CCOCCCn1c(SCC(=O)Nc2ccc(F)cc2)nc2c(sc3ccccc32)c1=O	/	/	/	0.0%[46.1 µM]	/
Cc1ccccc1C(=O)NN1CCOCC1	9.7%	-1.2	20.6*	3.5%	-1.1%
SMILES	MARV entry inh	CHX counter-1	Shiga toxin inh	LASV entry inh	CHX counter-2
CC(C)Cc1nc2oc3c(NCC4CCCO4)ncnc3c2c2c1CCC2 (stereo not drawn)	?	-3.6	58.5*	-23.8%	-4.4%
CCc1ccc(/C=C2/SC(=S)N(CCCC(=O)Nc3ccccc3C(=O)O)C2=O)cc1	-27.2%[46.1 µM]	-3.9	-15.0	-28.5%[46.1 µM]	/
CN(CCc1ccccc1)C1CCCN(S(=O)(=O)N(C)C)C1 (stereo not drawn)	/	-1.3	1.7	/	/
CCN(CC)CC(=O)Nc1ccc(-c2nc3cc(NC(=O)CN(CC)CC)ccc3o2)cc1	0.708µM*	8.1	80.5*	10.5%	1.8%
O=C(CSc1nc(-c2ccccc2Cl)ns1)c1ccc(Cl)cc1	-20.1%	-2.2	-10.2	4.1%	/
NC(=O)C1CCN(C(=O)C2c3ccccc3C(=O)N3CCc4ccccc4C23)CC1 (stereo not drawn)	-8.0%	0.9	46.2*	-21.1%[14.3 µM]	-4.7%
COc1ccccc1CNC(=O)c1csc2c1CCCC2	4.1%	6.3	38.8*	8.4%	3.3%
CN(Cc1nccn1C)C(=O)C1CCC(=O)N(Cc2cccc(C(F)(F)F)c2)C1 (stereo not drawn)	-4.5%[46.1 µM]	-2.2	-6.1	6.5%[46.1 µM]	/
CCN(CC)c1ccc(N2C(=O)/C(=C/c3cccnc3)SC2=S)cc1	1.3%	-4.3	0.9	-21.2%	/
CCn1ccc(C(=O)NC2=NCCS2)n1	?	16.6	31.0*	?	6.1%
CCn1c2ccccc2c2cc(NC(=O)c3cccc([N+](=O)[O-])c3)ccc21	?	8.9	60.7*	-15.1%	-3.1%
O=C1ON=C(c2ccccc2)/C1=C/c1ccc(OS(=O)(=O)c2ccccc2)cc1	8.7%	7.6	28.8*	11.6%	0.0%
Cc1ccc(N2CCN(C(=O)c3ccccc3NC(=O)c3ccccc3C(=O)O)CC2)cc1	10.7%	3.0	39.4*	?	-1.5%
COc1ccccc1CNC(=O)CN1C(=O)CSc2c1c(C)nn2-c1ccccc1	/	/	/	-19.1%[46.1 µM]	/
CN(C)/C=N/c1ncc(C(=O)c2ccc(-c3ccccc3)cc2)s1	?	19.1	24.0	?	/
Cc1c(CCC(=O)NCCCN2CCCC2=O)c(=O)oc2c(C)c(O)ccc12	/	-0.6	-0.4	/	/
CCc1cccc(CC)c1NC1=NS(=O)(=O)c2ccccc21	-11.6%[46.1 µM]	/	/	-2.4%[46.1 µM]	/
COc1ccc(C2=NN(C(=O)c3ccco3)C(c3cc4ccccc4nc3Cl)C2)cc1 (stereo not drawn)	/	5.5	27.6*	/	-0.2%
COc1ccccc1C(=O)Nc1ccc(N2CCN(C(C)=O)CC2)cc1	?	2.4	53.2*	16.1%[46.1 µM]	-1.8%
CCOC(=O)Cc1csc(NC(=O)CSc2ncnc3c2cnn3-c2ccc(OC)cc2)n1	?	19.0	81.0*	2µM*	?
CCOC(=O)c1ccc(NC(=O)Cn2cc(C(=O)c3ccc(Cl)cc3)c(=O)c3ccc(C)nc32)cc1	/	/	/	20.4%[46.1 µM]	/
CCN(CC)CCCNC(=O)c1cn(CC)c2ccc(S(=O)(=O)N3CCC(C)CC3)cc2c1=O	0.0%[46.1 µM]	/	/	-3.3%[46.1 µM]	/
Cc1cc(OCC(=O)NCc2ccccn2)cc(C)c1Br	-5.3%	2.4	47.1*	10.3%	5.5%
CCOc1cc(C(=O)Nc2ccc(NC(=O)c3cc4ccccc4o3)c(OC)c2)cc(OCC)c1OCC	/	/	/	1.6%[46.1 µM]	/
Cc1ccc2c(c1C)NC(C(=O)O)C1CC=CC21 (stereo not drawn)	-9.5%	4.6	110.3*!	10.7%	-2.5%
Cc1sc2nc(CN(C(=O)c3cccs3)C3CCCC3)[nH]c(=O)c2c1C	?	1.0	22.2	-7.4%	/
CSc1ccc(/C=C(\C#N)C(=O)NC2CCCCC2C)cc1 (stereo not drawn)	?	7.6	26.6*	-17.9%	2.9%
Cc1cc(C)nc(SCc2nc3ccccc3n2C)n1	-9.6%[46.1 µM]	12.7	41.0*	0.8%	8.4%
Oc1ccccc1C1CCCCC1c1ccccc1 (stereo not drawn)	-29.5%	1.9	-9.1	-21.9%	/
